Source: PubChem BioAssay (EPA / NIEHS)
Calls of active or inactive are those of the source. Rule for the calls: active = hit-call score of the fitted dose curve at least 0.9, where 1 is the maximum; inactive = score below 0.9.

Assay: BSK_BT_Bcell_Proliferation: Viability Assessment in the BioMAP Diversity Plus: BT Assay for B cell Proliferation (AID 2284227)
Details: primary human B cells with PBMC
Description: BSK_BT is a cell-based, multiplexed-readout assay that uses B cell and peripheral blood mononuclear cells, a human vascular primary cell co-culture, with measurements taken at 24 hours after chemical dosing in a microplate: 96-well plate.BSK_BT_Bcell_Proliferation is an assay component measured in the BSK_BT assay. It measures protein content, a form of viability reporter, as detected with absorbance signals by Sulforhodamine staining technology.Data from the assay component BSK_BT_Bcell_Proliferation was analyzed at the endpoint, BSK_BT_Bcell_Proliferation, in the positive analysis fitting direction relative to DMSO as the negative control and baseline of activity. Using a type of viability reporter, gain or loss-of-signal activity can be used to understand cellular changes in viability. To generalize the intended target to other relatable targets, this assay endpoint is annotated to the 'cell cycle' intended target family, where the subfamily is 'proliferation'.
The levels of cell surface (or secreted, indicated by the prefix "s") biomarker endpoints were measured by ELISA. Overt cytotoxicity to cells in confluent adherent cultures (all systems other than the BT system) was assessed by measuring total protein levels using sulforhodamine B (SRB) staining in parallel cultures at the time of biomarker measurements, indicated as SRB endpoints. For proliferation assays for adherent cell types, individual cell types are cultured at sub-confluence and relative cell numbers quantified by SRB staining at time points optimized for each system (48 h: 3C and CASM3C systems; 72 h: BT and HDF3CGF systems; 96 h: SAg system). SRB was performed by staining cells with 0.1% SRB after fixation with 10% TCA and reading wells at 560 nm.Viability and proliferation of PBMC (T cells) was quantified by Alamar Blue reduction for the SAg and BT systems. For PBMC viability (referred to as PBMC Cytotoxicity within the assay endpoint names), cells were plated (75,000/well in a 96-well plate) and then chemical samples added for 1 h before addition of activators, SEB and TSST-1 (20 ng/mL final concentration each). Cells were incubated for 90 h. Then, Alamar Blue (20 uL/well) (Invitrogen, Cat DAL1100) was added for 6 h, and the plates were read with a fluorescence microplate reader at 546/580 nm (excitation/emission). For PBMC proliferation, cells were plated and activated as above but incubated for only 16 h prior to addition of Alamar Blue. Plates were read after 6 h.

SMILES | outcome | AC50
O=C(O)c1cn(-c2ccc(F)cc2)c2cc(N3CCNCC3)c(F)cc2c1=O | inactive | 
CNC[C@H](O)c1cccc(O)c1 | inactive | 
Nc1cc([N+](=O)[O-])ccc1Cl | inactive | 
Cc1ccc(Nc2ccc(O)c3c2C(=O)c2ccccc2C3=O)cc1 | inactive | 
O=[N+]([O-])c1cc(C(F)(F)F)ccc1Cl | inactive | 
O=C(O)c1cn(C2CC2)c2cc(N3CCNCC3)c(F)cc2c1=O | inactive | 
c1ccc2c(c1)c1cccc3ccc4cccc2c4c31 | inactive | 
CC(C)Oc1ccccc1O | inactive | 
CCn1c2ccccc2c2cc(N)ccc21 |  | 13.1 µM (active)
CC1COc2ccccc2N1C(=O)C(Cl)Cl (configuration not stated) |  | 14.1 µM (active)
CCCCC(CC)COC(=O)/C=C\C(=O)OCC(CC)CCCC (configuration not stated) |  | 20 µM (active)
C=C(C)C(=O)O[C@H]1C[C@@H]2CC[C@@]1(C)C2(C)C | inactive | 
Cc1ccc2n[nH]nc2c1 | inactive | 
C#C[C@]1(O)CC[C@H]2[C@@H]3CCC4=Cc5oncc5C[C@]4(C)[C@H]3CC[C@@]21C |  | 33.1 µM (active)
O=P(c1ccccc1)(c1ccccc1)c1ccccc1 | inactive | 
CCc1c(C)cc(N)c(CC)c1N | inactive | 
O=C=NC1CCC(CC2CCC(N=C=O)CC2)CC1 (configuration not stated) |  | 31.2 µM (active)
CCCCCCCCCCCCCCCCCC(=O)OCC(CC)CCCC (configuration not stated) | inactive | 
CCCCCCCCC=O | inactive | 

SMILES | outcome | AC50
CC(=O)/C=C/C1=C(C)CCCC1(C)C | inactive | 
BrC1CCC(Br)C(Br)CCC(Br)C(Br)CCC1Br (configuration not stated) |  | 28.4 µM (active)
CN(CCOc1ccc(CC2SC(=O)NC2=O)cc1)c1ccccn1 (configuration not stated) | inactive | 
CC(C)c1ccc(C(C)C)cc1 | inactive | 
O=C1OC2(c3cc(Br)c(O)c(Br)c3Oc3c2cc(Br)c(O)c3Br)c2c(Cl)c(Cl)c(Cl)c(Cl)c21 | inactive | 
O=C1CCCCCCCCCCCCCCO1 |  | 34.9 µM (active)
c1ccc2sc(SN(C3CCCCC3)C3CCCCC3)nc2c1 | inactive | 
CC(=O)Nc1ccccc1O | inactive | 
CC1CCC(C(C)CS)CC1S (configuration not stated) | inactive | 
CCCCC(CC)COCCC#N (configuration not stated) | inactive | 
C=C[Si](OCC)(OCC)OCC | inactive | 
N#Cc1ccc(CC(=NNC(=O)Nc2ccc(OC(F)(F)F)cc2)c2cccc(C(F)(F)F)c2)cc1 | inactive | 
COC(=O)c1ccc(C)cc1 | inactive | 
CC(C)(COC(=O)c1ccccc1)COC(=O)c1ccccc1 | inactive | 
CCCCCCCCCC=O | inactive | 
CCCCC/C=C/C=C/C=O |  | 20.1 µM (active)
CC(=O)O[C@]1(C(C)=O)CC[C@H]2[C@@H]3C[C@H](C)C4=CC(=O)CC[C@]4(C)[C@H]3CC[C@@]21C | inactive | 
Cc1ccc(O)c(C(C)(C)C)c1 | inactive | 
